# Assay results as given in PubChem BioAssay.
# Unmarked numbers belong to inactive results. How the calls were made is not given here.
# Target: Pantothenate synthetase (Mycobacterium tuberculosis (strain ATCC 25618 / H37Rv)) (UniProt P9WIL5)
# Assay: Recombinant Mtb pantothenate synthetase (PanC) inhibitors, coupled enzyme, confirmatory (AID 375);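 further: 0% = full reaction with vehicle and 100% = no enzyme background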
# Settings: coupled enzyme assay; at 10 µM, hits give high values
# Sequence of Pantothenate synthetase (Mycobacterium tuberculosis (strain ATCC 25618 / H37Rv)) (P9WIL5 whole entry, looked up): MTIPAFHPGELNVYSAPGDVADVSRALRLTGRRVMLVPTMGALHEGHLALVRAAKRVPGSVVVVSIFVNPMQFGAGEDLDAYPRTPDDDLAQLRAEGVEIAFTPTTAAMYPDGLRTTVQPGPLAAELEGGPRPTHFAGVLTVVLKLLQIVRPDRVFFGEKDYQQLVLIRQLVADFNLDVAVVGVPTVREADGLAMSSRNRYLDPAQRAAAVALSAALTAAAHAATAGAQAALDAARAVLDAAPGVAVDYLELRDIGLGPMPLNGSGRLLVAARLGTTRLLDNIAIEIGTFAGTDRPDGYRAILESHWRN
row,SMILES,inhibition
1,Cc1ccccc1-n1c(Cn2c(=O)sc3ccccc32)nnc1SCC(N)=O,3%
2,CCn1nc(CC(=O)Nc2nnc(CC(=O)N3CCCCC3)s2)c2ccccc2c1=O,0%
3,O=C(Nc1cccnc1)c1cccc(NC(=O)c2ccco2)c1,0%
4,CN(C)CCCNC(=O)c1ccc(CN(c2ccccc2)S(C)(=O)=O)cc1,0%
5,COC(=O)CN1C(=O)C(O)(CC(=O)c2ccc(Cl)cc2)c2ccccc21 (configuration not stated),0%
6,Cc1cccc(Cn2c(SCC(=O)Nc3ccccc3)nc3c2c(=O)[nH]c(=O)n3C)c1,3%
7,Cn1c2c(c(=O)n(C)c1=O)C(CC(=O)Nc1ccccc1)C(=O)N2 (configuration not stated),7%
8,CC(=O)Nc1ccc(S(=O)(=O)N2CCN(C(C)CCc3ccccc3)CC2)cc1 (configuration not stated),2%
9,CC(C)(C)n1ncc2c(=O)n(CC(=O)NCCc3ccccc3)cnc21,4%
10,COc1cc(OC)cc(-c2nc3cc(C)ccc3o2)c1,3%
11,Cc1ccc(C(=O)CC2(O)C(=O)N(C)c3ccc(Br)cc32)c(C)c1 (configuration not stated),0%
12,O=C(NC(=O)c1ccc(Cl)cc1)Nc1cc(N2CCCCC2)ncn1,0%
13,CCOC(=O)N1CCN(c2cc(=O)n(-c3ccccc3Cl)c(=O)[nH]2)CC1,0%
14,CCC(C(=O)N1CCc2cc(OC)c(OC)cc2C1)c1ccccc1 (configuration not stated),0%
15,Cc1cc(C)n2nc3nc(N4CCCCC4)nc(-c4ccco4)c3c2n1,25%
16,CCC(C)NC(=O)C1CCCN(S(=O)(=O)c2ccc(-n3cnnn3)cc2)C1 (configuration not stated),0%
17,CN(C)c1cccc2c(S(=O)(=O)Nc3ccccn3)cccc12,1%
18,CC1CCN(Cc2nc3c(c(=O)n(C)c(=O)n3C)n2Cc2cccc3ccccc23)CC1,0%
19,Cn1c(=O)[nH]c(=O)c2c1nc(CN1CCN(c3cccc(Cl)c3)CC1)n2CCc1ccccc1,4%
20,COc1ccc(OC)c(C(=O)CSc2nc3ncccc3[nH]2)c1,0%
21,CN1CCN(CC(=O)N2c3ccccc3C(C)(c3ccccc3)CC2(C)C)CC1 (configuration not stated),0%
22,CCOc1ccc(OCC)c(NS(=O)(=O)c2ccc3c(c2)n(C)c(=O)c(=O)n3C)c1,3%
